Reference: the supplement of paper PMC9135407
Several values for one entry are separate records, joined by “and”; a condition that tells them apart may be missing. Equal entries are not always repeated. Structures can show the parent of a compound that is named as a salt. Out of some 5,800 compounds screened, about 620 (11%) showed activity. This excerpt belongs to a sample that is enriched for actives. A number with no mark means an inactive call.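 Rule for the calls: active = score above a cut-off or among the top three wells of a plate; in these data no inactive exceeds 0.85.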

System: primary human hepatic stellate cells (donor 1)
Test: scaled lipid accumulation score (0 = DMSO-like, 1 = nortriptyline-like); higher = stronger HSC inactivation (lipid re-accumulation), active = hit call of the paper
Conditions: 48 h
[1] = library stock concentration: 1 mM
[2] = library stock concentration: 10 mM
[3] = library stock concentration: 6.4 mM
[4] = library stock concentration: 3.33 mM
[5] = library stock concentration: 80 uM
[6] = library stock concentration: 400 uM
[7] = library stock concentration: 2 mM

O=C(O)CCC/C=C\C[C@H]1C(=O)C=C[C@@H]1/C=C/[C@@H](O)COc1ccccc1 [16-phenoxy tetranor Prostaglandin A2]
scaled lipid accumulation score [1]: ≤ 0

CCCCCCCCCCCCCCCC(=O)OC[C@H](COP(=O)([O-])OCC[N+](C)(C)C)OC(=O)CCCCCCCC(=O)O
scaled lipid accumulation score [1]: ≤ 0

CC(C)(C)[C@]1(O)CCN2C[C@H]3c4ccccc4CCc4cccc(c43)[C@@H]2C1 [(+)-Butaclamol hydrochloride]
scaled lipid accumulation score [2]: 0.672

CC(C)(C)[C@]1(O)CCN2C[C@H]3c4ccccc4CCc4cccc(c43)[C@@H]2C1
scaled lipid accumulation score [2]: 0.691

CCCCC[C@H](O)/C=C/C=C\CCCCCCCC(=O)O
scaled lipid accumulation score (library stock concentration: 100 uM): ≤ -0.021

CCCCCC(=O)/C=C/[C@@H]1[C@@H](C/C=C\CCCC(=O)O)[C@@H](O)C[C@H]1O [15-keto Prostaglandin F2.alpha.]
scaled lipid accumulation score [1]: ≤ 0

Clc1ccc2c(c1)C(N1CCNCC1)=Nc1ccccc1O2 [Amoxapine] [listing 1 of 4 here]
scaled lipid accumulation score [3]: 0.886 (active)

Clc1ccc2c(c1)C(N1CCNCC1)=Nc1ccccc1O2 [Amoxapine] [listing 2 of 4 here]
scaled lipid accumulation score [2]: 1.05 (active)

Clc1ccc2c(c1)C(N1CCNCC1)=Nc1ccccc1O2 [Amoxapine] [listing 3 of 4 here]
scaled lipid accumulation score [3]: 0.598

CCN(CC)CCCCN1c2ccccc2Oc2ccc(Cl)cc21 [Akt Inhibitor X]
scaled lipid accumulation score [4]: 0.225

CC(=O)NNC(=O)N1Cc2ccccc2Oc2ccc(Cl)cc21
scaled lipid accumulation score [2]: ≤ 0 and ≤ -0.006

Clc1ccc2c(c1)C(N1CCNCC1)=Nc1ccccc1O2
scaled lipid accumulation score [2]: 0.843

Clc1ccc2c(c1)C(N1CCNCC1)=Nc1ccccc1O2 [Amoxapine] [listing 4 of 4 here]
scaled lipid accumulation score: 0.863 (active)

CCN(CC)CCCCN1c2ccccc2Oc2ccc(Cl)cc21 [10-DEBC hydrochloride]
scaled lipid accumulation score [2]: 0.5

Nc1ncnc2c1ncn2[C@@H]1O[C@@H]2COP(=O)(O)O[C@H]2[C@H]1O [Adenosine 3',5'-cyclic monophosphate]
scaled lipid accumulation score [2]: 0.281

NC(C(=O)O)C(O)C(=O)O (racemic) [DL-threo-beta-hydroxyaspartic acid]
scaled lipid accumulation score [2]: ≤ -0.07

O=C[C@@H]1CCCN1C(=O)[C@@H]1CCCN1C(=O)OCc1ccccc1 [Z-prolyl-prolinal]
scaled lipid accumulation score (library stock concentration: 15.1 mM): 0.107

CO/N=C(\C(=O)N[C@@H]1C(=O)N2C(C(=O)O)=C(CSC(=O)c3ccco3)CS[C@H]12)c1csc(N)n1
scaled lipid accumulation score [2]: ≤ 0

CO/N=C(\C(=O)N[C@@H]1C(=O)N2C(C(=O)O)=C(CSC(=O)c3ccco3)CS[C@H]12)c1csc(N)n1 [Ceftiofur HCl]
scaled lipid accumulation score [4]: 0.015
scaled lipid accumulation score [2]: ≤ 0

CC[C@H]1OC(=O)[C@H](C)[C@@H](O[C@H]2C[C@@](C)(OC)[C@@H](O)[C@H](C)O2)[C@H](C)[C@@H](O[C@@H]2O[C@H](C)C[C@H](NC)[C@H]2O)[C@](C)(O)C[C@@H](C)CN(C)[C@H](C)[C@@H](O)[C@]1(C)O
scaled lipid accumulation score [2]: 0.363

Cc1ccc2c(c1)C(=O)C1(O)CCN(c3ccccc3)C1=N2 (configuration not stated)
scaled lipid accumulation score [1]: ≤ 0
scaled lipid accumulation score [2]: ≤ -0.006

Cc1ccc2c(c1)C(=O)C1(O)CCN(c3ccccc3)C1=N2 (configuration not stated) [Blebbistatin]
scaled lipid accumulation score (library stock concentration: 17.1 mM): 0.072

CCCCC[C@H](O)/C=C/[C@@H]1[C@@H](C/C=C\CCCCCC(=O)O)[C@@H](O)C[C@H]1O [1a,1b-dihomo Prostaglandin F2.alpha.]
scaled lipid accumulation score [1]: ≤ 0

CCCCC(C)(C)[C@H](O)/C=C/[C@H]1C=CC(=O)[C@@H]1CCCCCCC(=O)O [16,16-dimethyl Prostaglandin A1]
scaled lipid accumulation score [1]: ≤ 0

CCCCCCCC/C=C/CCCCCCCC(=O)O [Elaidic Acid]
scaled lipid accumulation score [1]: ≤ 0

c1ccc(\C(\c2c3cccc2)=C\CCNC)c(C=C3)c1 [Norcyclobenzaprine]
scaled lipid accumulation score: 1.13 (active)

CNCCC=C1c2ccccc2CCc2ccccc21.Cl
scaled lipid accumulation score [2]: 1.02 (active)

C(=C/CCNC)(/c1c(cccc1)CC2)\c3c2cccc3 [Nortriptyline]
scaled lipid accumulation score (library stock concentration: 7.6 mM): 0.971 (active)

Cl.C(=C\CCNC)(/c1c(cccc1)CC2)\c3c2cccc3 [Nortriptyline hydrochloride]
scaled lipid accumulation score: 1.13 (active)

CNCCC=C1c2ccccc2CCc2ccccc21 [Nortriptyline]
scaled lipid accumulation score [2]: 0.72

OCc1ccccc1
scaled lipid accumulation score [2]: ≤ 0

CC(=O)N[C@@H](Cc1c[nH]c2ccccc12)C(N)=O [Acetyltryptophanamide]
scaled lipid accumulation score [2]: ≤ 0

COc1ccc2c(Oc3ccc(NC(=O)c4c(C)n(CC(C)(C)O)n(-c5ccccc5)c4=O)nc3)ccnc2c1
scaled lipid accumulation score [4]: ≤ 0
scaled lipid accumulation score [2]: ≤ 0

C[C@H](Cc1ccc(O)c(O)c1)[C@@H](C)Cc1ccc(O)c(O)c1
scaled lipid accumulation score [2]: ≤ -0.055

COCCCN1CCC(NC(=O)c2cc(Cl)c(N)c3c2OCC3)CC1 [Prucalopride Succinat]
scaled lipid accumulation score [4]: 0.028
scaled lipid accumulation score [2]: 0.03

COCCCN1CCC(NC(=O)c2cc(Cl)c(N)c3c2OCC3)CC1 [Prucalopride]
scaled lipid accumulation score [4]: ≤ 0
scaled lipid accumulation score [2]: ≤ 0

CC1(C)O[C@H]2CC(=O)OC[C@]23[C@H]2CC[C@@]4(C)[C@H](c5ccoc5)OC(=O)[C@H]5O[C@]54[C@]2(C)C(=O)C[C@@H]13 [Limonin]
scaled lipid accumulation score [4]: ≤ 0
scaled lipid accumulation score [2]: 0.008

O=C(O)CCC/C=C/C[C@@H]1[C@@H](CC[C@@H](O)CCc2ccccc2)[C@H](O)C[C@@H]1O [5-trans Latanoprost (free acid)]
scaled lipid accumulation score [1]: ≤ 0

O=C1O[C@H]([C@@H](O)CO)C([O-])=C1O.[Na+] [Sodium ascorbate]
scaled lipid accumulation score [4]: ≤ 0
scaled lipid accumulation score [2]: ≤ -0.001

CCCCC[C@H](O)/C=C/[C@H]1C(=O)C[C@H](O)[C@@H]1C/C=C\CCCC(=O)OCC(O)CO (some centres not stated) [Prostaglandin D2-1-glyceryl ester]
scaled lipid accumulation score [1]: ≤ 0

CN1C(=O)C(Cc2c[nH]c3ccccc23)NC1=S (configuration not stated) [Necrostatin-1]
scaled lipid accumulation score [5]: 0.008
scaled lipid accumulation score [6]: ≤ 0
scaled lipid accumulation score [7]: ≤ 0
scaled lipid accumulation score [4]: ≤ -0.009 and ≤ 0
scaled lipid accumulation score [2]: ≤ 0 and 0.03

CCCc1c(OCCCCc2nnn[nH]2)ccc(C(C)=O)c1O
scaled lipid accumulation score [1]: ≤ 0 and ≤ -0.021
scaled lipid accumulation score [2]: 0.011

COc1cc2c(cc1OC)-c1c/c(=N\c3c(C)cc(C)cc3C)n(C)c(=O)n1CC2 [Trequinsin hydrochloride]
scaled lipid accumulation score [2]: 0.494 and 0.174

COc1cc2c(cc1OC)-c1c/c(=N\c3c(C)cc(C)cc3C)n(C)c(=O)n1CC2 [Trequinsin]
scaled lipid accumulation score (library stock concentration: 4.9 mM): 0.164
scaled lipid accumulation score (library stock concentration: 12.3 mM): 0.244

C#CC(N)CCC(=O)O (configuration not stated) [gamma-Acetylinic GABA]
scaled lipid accumulation score [2]: 0.037

C1CCC2(CC1)CCNCC2 [4,4-Pentamethylenepiperidine hydrochloride]
scaled lipid accumulation score [2]: 0.028

CCCCCCCCCCCCCCCCCCCCCC(=O)NCCS(=O)(=O)O [N-Docosanoyl Taurine]
scaled lipid accumulation score [1]: ≤ 0

C(=C/CCNC)(/c1c2cccc1)\c3c(cccc3)CC2.Cl [Nortriptyline hydrochloride]
scaled lipid accumulation score [2]: 1.04 (active)

N[C@H]1CCN(O)C1=O
scaled lipid accumulation score [2]: ≤ 0

NCc1cccc2ccncc12 [8-Isoquinoline methanamine (hydrochloride)]
scaled lipid accumulation score [1]: 0.003

CCCCCCNC(=O)Nc1ccc(S(=O)(=O)Nc2ccc(CCNC[C@H](O)COc3ccc(O)cc3)cc2)cc1
scaled lipid accumulation score [2]: 0.462

O=C(O)CCCCCC[C@H]1C(=O)C[C@@H](O)[C@@H]1/C=C/[C@@H](O)Cc1ccccc1 [16-phenyl tetranor Prostaglandin E1]
scaled lipid accumulation score [1]: 0.017

CCCCCCCCCCCCCCCC(=O)OC[C@H](COP(=O)([O-])OCC[N+](C)(C)C)OC(=O)CCCC(=O)/C=C/C(=O)O
scaled lipid accumulation score [1]: 0.034

O=C1C(Cl)=C(N2CCOCC2)C(=O)N1c1ccc(Cl)c(Cl)c1
scaled lipid accumulation score [4]: ≤ -0.009
scaled lipid accumulation score [2]: ≤ 0

COCC(=O)NC/C=C/c1ccc2ncnc(Nc3ccc(Oc4ccc(C)nc4)c(C)c3)c2c1 [listing 1 of 2 here]
scaled lipid accumulation score [5]: ≤ 0
scaled lipid accumulation score [6]: ≤ 0 and ≤ -0.005
scaled lipid accumulation score [7]: ≤ 0 and ≤ -0.005
scaled lipid accumulation score [2]: 0.108

COc1ccc(Nc2ncnc3ccc(OC)cc23)cc1 [MPMQ hydrochloride]
scaled lipid accumulation score [2]: 0.051

COCC(=O)NC/C=C/c1ccc2ncnc(Nc3ccc(Oc4ccc(C)nc4)c(C)c3)c2c1 [listing 2 of 2 here]
scaled lipid accumulation score [2]: 1.46 (active)

NC1=NCCN1CC(=O)O [Cyclocreatine]
scaled lipid accumulation score [2]: ≤ 0

CCCCCCCCCCCCCCCC(=O)NCCS(=O)(=O)O [N-Palmitoyl Taurine]
scaled lipid accumulation score [1]: ≤ 0

CCCS(=O)(=O)Nc1ccc(F)c(C(=O)c2c[nH]c3ncc(Cl)cc23)c1F [listing 1 of 2 here]
scaled lipid accumulation score [5]: ≤ 0
scaled lipid accumulation score [6]: ≤ 0 and 0.028
scaled lipid accumulation score [7]: ≤ 0 and 0.042
scaled lipid accumulation score [4]: ≤ 0
scaled lipid accumulation score [2]: ≤ 0

CCCS(=O)(=O)Nc1ccc(F)c(C(=O)c2c[nH]c3ncc(-c4ccc(Cl)cc4)cc23)c1F [Vemurafenib (PLX4032, RG7204)]
scaled lipid accumulation score [4]: ≤ 0
scaled lipid accumulation score [2]: ≤ 0

CCCS(=O)(=O)Nc1ccc(F)c(C(=O)c2c[nH]c3ncc(Cl)cc23)c1F [listing 2 of 2 here]
scaled lipid accumulation score [2]: 1.16 (active)

Cc1noc(-c2ccc(CSCCC(=O)O)cc2)c1NC(=O)OC(C)c1ccccc1Cl (configuration not stated)
scaled lipid accumulation score [4]: 0.003
scaled lipid accumulation score [2]: ≤ 0

CCCCCCCOC(=O)Cc1c(C)n(C(=O)c2ccc(Cl)cc2)c2ccc(OC)cc12 [Indomethacin heptyl ester]
scaled lipid accumulation score [1]: 0.015
